Reference: PubChem BioAssay (NCI)
This is part of a sample that, as a whole, favours compounds with a hit. Of some 83,000 tested, about 20% had one in any assay.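 Cells were grown in 96-well plates and exposed to the test compound at a single concentration for 48 hours; results are reported as percent growth, with values below 10 considered active.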 Values without a mark were called inactive. Active and inactive are the calls of the source.

Key:
Experiment in all cases: NCI-60 one-dose screen, 48 h (100 = growth as untreated, 0 = no growth, -100 = all killed)
Details in all cases: 10 µM unless noted
DU-145 prostate = system: DU-145 prostate
K-562 leukemia = system: K-562 leukemia
MALME-3M melanoma = system: MALME-3M melanoma
MDA-MB-231 breast = system: MDA-MB-231 breast
RXF 393 renal = system: RXF 393 renal
SF-268 CNS = system: SF-268 CNS
SF-295 CNS = system: SF-295 CNS
SF-539 CNS = system: SF-539 CNS
UACC-257 melanoma = system: UACC-257 melanoma
M14 melanoma = system: M14 melanoma
HCT-15 colon = system: HCT-15 colon
HT29 colon = system: HT29 colon
SNB-75 CNS = system: SNB-75 CNS
SNB-19 CNS = system: SNB-19 CNS
U251 CNS = system: U251 CNS
PC-3 prostate = system: PC-3 prostate
SK-MEL-5 melanoma = system: SK-MEL-5 melanoma
UACC-62 melanoma = system: UACC-62 melanoma
LOX IMVI melanoma = system: LOX IMVI melanoma
SK-MEL-28 melanoma = system: SK-MEL-28 melanoma

Structure (SMILES) | growth (DU-145 prostate) | growth (K-562 leukemia) | growth (MALME-3M melanoma) | growth (MDA-MB-231 breast) | growth (RXF 393 renal) | growth (SF-268 CNS) | growth (SF-295 CNS) | growth (SF-539 CNS) | growth (UACC-257 melanoma) | growth (M14 melanoma) | growth (HCT-15 colon) | growth (HT29 colon) | growth (SNB-75 CNS) | growth (SNB-19 CNS) | growth (U251 CNS) | growth (PC-3 prostate) | growth (SK-MEL-5 melanoma) | growth (UACC-62 melanoma) | growth (LOX IMVI melanoma) | growth (SK-MEL-28 melanoma)
COCCOCCOCc1n(Cc2ccc3ccccc3n2)c2ccccc2[n+]1Cc1ccc2ccccc2n1 | 35.4% | 19.1% | 5.23% (active) | 17.9% | 66.9% | 22.7% | 52.3% | 26.7% | -5.39% (active) | 26% | 109% | 15.3% | 4.56% (active) | 22.4% | 10.8% | 13.7% | -14.6% (active) | 14.5% | 28.6% | 41.8%
COc1ccc(N(C)c2nc(Cl)nc3ccn(C)c23)cc1 | 2.61% (active) | 7.28% (active) | 84.8% | 0.175% (active) | 48.3% | 24.3% | 15.5% | -32% (active) | 49.6% | -0.998% (active) | 12.6% | -2.47% (active) | 56.8% | 25.3% | 3.67% (active) | 16.1% | -44.2% (active) | 39.1% | 27.6% | 49.2%
O=C(Nc1cc(=O)[nH]c(=O)[nH]1)C(Cl)Cl | 113% | 99.2% | 96.7% | 102% | 106% | 99.9% | 105% | 106% | 96.5% | 106% | 103% | 102% | 96.9% | 99% | 99.5% | 92% | 102% | 88.9% | 100% | 111%
COC(=O)/C=C1\SC(=Nc2cccc(OC)c2)N(CCc2c[nH]c3ccccc23)C1=O | 69.3% | 40.8% | 80.5% | 66.1% | 49.2% | 82.8% | 61.9% | 83.4% | 61.7% | 64.9% | 39.9% | 12.2% | 85% | 72.9% | 53.9% | 40.1% | 77.2% | 44.1% | 49.3% | 89.6%
CCc1ccc(OCc2ccccc2C(=O)Nc2ccc3nc(C)cc(N)c3c2)cc1 | -96.3% (active) | -68% (active) | -86.4% (active) | -82.4% (active) | -84.5% (active) | -82.5% (active) | -92% (active) | -97.5% (active) | -79.7% (active) | -93.6% (active) | -75.4% (active) | -87.4% (active) | -95.1% (active) | -80.6% (active) | -90.9% (active) | -88.1% (active) | -90.5% (active) | -92.6% (active) | -83.9% (active) | -93.9% (active)
O=C(/C(=C\c1c(-c2ccccc2)[nH]c2ccccc12)S(=O)(=O)c1ccccc1)c1ccccc1 | 68.5% | 8% (active) | 83.3% | 49.8% | 46.7% | 62.1% | -6.63% (active) | 75.4% | 32.3% | 49.7% | 57.4% | 65.9% | 45.4% | 73.8% | 58.6% | 16.6% | 47.7% | 39.8% | 58.9% | 76.2%
COc1ccc(Cl)c([N+](=O)[O-])c1 | 108% | 99.8% | 106% | 102% | 108% | 104% | 98% | 91.9% | 111% | 96.3% | 103% | 107% | 98.2% | 103% | 106% | 105% | 99.2% | 97% | 97.2% | 106%
Cc1ccc(C(=O)O)o1 | 107% | 103% | 104% | 111% | 118% | 98.1% | 99.8% | 99.5% | 103% | 101% | 112% | 92.4% | 90.7% | 112% | 98.3% | 90.2% | 102% | 107% | 100% | 108%
Cc1c(Cl)cccc1NC(=O)c1sc2nc3c(cc2c1N)CCCCCC3 | 9.29% (active) | 9.93% (active) | 58% | 34.2% | 12.2% | 35.7% | 24.6% | 0.159% (active) | 59.6% | 8.66% (active) | 24.1% | -10.3% (active) | -6.81% (active) | 29.1% | 15.7% | 32.9% | 28.7% | 32% | 40.8% | 58.7%
COc1ccc2cc(/C=C3\N=C(c4cc(OC)c(OC)c(OC)c4)OC3=O)c(OC)nc2c1 | 110% | 90.1% | 104% | 91.5% | 119% | 98.2% | 98.7% | 101% | 95.5% | 111% | 99.4% | 98.8% | 98.3% | 94.6% | 92.8% | 93.6% | 103% | 89.7% | 102% | 110%
COc1cc(C(C)c2ccc3c(ccn3C)c2)cc(OC)c1OC (stereo not given) | -15.3% (active) | 6.54% (active) | 68% | 28.1% | 53.1% | 31.4% | 15.5% | -6.4% (active) | 61% | 11.3% | 15.9% | 3.88% (active) | 47% | 33.5% | 14.4% | 23.2% | -51.8% (active) | 32.7% | 23.2% | 67%
Cc1cccc(NC(=O)c2sc3nc4c(cc3c2N)CN(Cc2ccccc2)CC4)c1C | 0.783% (active) | 13.1% | 53.5% | 45.2% | 16.9% | 41.4% | 27.6% | 19.8% | 87.9% | 4.27% (active) | 29.6% | 9.33% (active) | 13.5% | 34.3% | 25.4% | 32.2% | 39.7% | 42.8% | 44% | 68.2%
COc1ccc2nc(-c3ccc(Cl)cc3)cc(C(=O)N3N=C(c4ccc(N)cc4)CC3c3ccccc3)c2c1 (stereo not given) | 55% | 17.5% | 62.5% | 83.8% | 35.3% | 48.3% | 24.2% | 43.4% | 67.1% | 38.9% | 26.7% | 19.6% | 44.3% | 49.6% | 50.7% | 35.9% | 39.4% | 37% | 40.4% | 61.7%
CCOC(=O)NC(Cc1ccccc1)c1ccccc1 (stereo not given) | 110% | 91% | 110% | 97.8% | 112% | 111% | 106% | 98.6% | 108% | 95.8% | 106% | 97.5% | 100% | 104% | 99.9% | 94.7% | 104% | 97.5% | 94.9% | 115%
